Laboratory results taken from publication PMC11062922 (Nature Chemical Biology, 2023).
Like-named read-outs stand apart in the source and are kept apart here.

What was measured:
[1] = test system: AAK1; set-up: species or system human, MV4-11 + K-562 + COLO205 + SK-N-BE2 + OVCAR-8; details: read-out: apparent Kd, n = 1
[2] = test system: BMP2K; set-up: species or system human, MV4-11 + K-562 + COLO205 + SK-N-BE2 + OVCAR-8; details: read-out: apparent Kd, n = 1
[3] = test system: CSNK2A1;CSNK2A3; set-up: species or system human, MV4-11 + K-562 + COLO205 + SK-N-BE2 + OVCAR-8; details: read-out: apparent Kd, n = 1
[4] = test system: CSNK2A2; set-up: species or system human, MV4-11 + K-562 + COLO205 + SK-N-BE2 + OVCAR-8; details: read-out: apparent Kd, n = 1
[5] = test system: GAK; set-up: species or system human, MV4-11 + K-562 + COLO205 + SK-N-BE2 + OVCAR-8; details: read-out: apparent Kd, n = 1
[6] = test system: GSK3A; set-up: species or system human, MV4-11 + K-562 + COLO205 + SK-N-BE2 + OVCAR-8; details: read-out: apparent Kd; compound concentrations: 100 nM and 1000 nM (sheet 'Samples'), CATDS: 3.3017253821498199E-2; n = 1
[7] = test system: GSK3B; set-up: species or system human, MV4-11 + K-562 + COLO205 + SK-N-BE2 + OVCAR-8; details: read-out: apparent Kd; compound concentrations: 100 nM and 1000 nM (sheet 'Samples'), CATDS: 2.9733635165772199E-2; n = 1
[8] = test system: MELK; set-up: species or system human, MV4-11 + K-562 + COLO205 + SK-N-BE2 + OVCAR-8; details: read-out: apparent Kd, n = 1
[9] = test system: NUAK1; set-up: species or system human, MV4-11 + K-562 + COLO205 + SK-N-BE2 + OVCAR-8; details: read-out: apparent Kd, n = 1
[10] = test system: PAK4; set-up: species or system human, MV4-11 + K-562 + COLO205 + SK-N-BE2 + OVCAR-8; details: read-out: apparent Kd; compound concentrations: 100 nM and 1000 nM (sheet 'Samples'), CATDS: 2.65611791576283E-2; n = 1
[11] = target: Q6ZSR9 (human, UniProt Q6ZSR9); set-up: species or system MV4-11 + K-562 + COLO205 + SK-N-BE2 + OVCAR-8; details: read-out: apparent Kd, n = 1
[12] = test system: RET; set-up: species or system human, MV4-11 + K-562 + COLO205 + SK-N-BE2 + OVCAR-8; details: read-out: apparent Kd; compound concentrations: 100 nM and 1000 nM (sheet 'Samples'), CATDS: 3.1274331482211301E-2; n = 1
[13] = test system: SIK2; set-up: species or system human, MV4-11 + K-562 + COLO205 + SK-N-BE2 + OVCAR-8; details: read-out: apparent Kd, n = 1
[14] = test system: CLK4; set-up: species or system human, MV4-11 + K-562 + COLO205 + SK-N-BE2 + OVCAR-8; details: read-out: apparent Kd, n = 1
[15] = test system: CLK1; set-up: species or system human, MV4-11 + K-562 + COLO205 + SK-N-BE2 + OVCAR-8; details: read-out: apparent Kd; compound concentrations: 100 nM and 1000 nM (sheet 'Samples'), CATDS: 4.62979117088285E-2; n = 1
[16] = compound concentrations:100 nM and 1000 nM (sheet 'Samples')

Q6ZSR9, sequence (Q6ZSR9 whole entry, looked up): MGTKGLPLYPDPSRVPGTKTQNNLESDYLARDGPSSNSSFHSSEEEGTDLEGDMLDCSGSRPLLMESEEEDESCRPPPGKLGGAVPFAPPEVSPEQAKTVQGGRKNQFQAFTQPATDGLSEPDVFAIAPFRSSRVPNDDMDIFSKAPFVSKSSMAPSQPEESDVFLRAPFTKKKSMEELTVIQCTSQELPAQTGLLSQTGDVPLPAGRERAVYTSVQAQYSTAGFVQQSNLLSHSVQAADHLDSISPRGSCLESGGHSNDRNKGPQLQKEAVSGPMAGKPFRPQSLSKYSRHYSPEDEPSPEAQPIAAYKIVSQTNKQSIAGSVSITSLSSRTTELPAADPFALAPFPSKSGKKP

NC(=O)c1cc(-c2ccccc2)cc2c(C3CCNCC3)c[nH]c12 [GSK301362A]
potency estimated from few doses [1, 16]: 1980 nM

CNCC#Cc1c(F)ccc2c1/C(=C/c1[nH]ccc1OC)C(=O)N2.Cl [RO0281601-001]
potency estimated from few doses ([1]; compound concentrations: 100 nM and 1000 nM (sheet 'Samples'), CATDS: 7.8599709029845199E-2): 81.9 nM | potency estimated from few doses ([2]; compound concentrations: 100 nM and 1000 nM (sheet 'Samples'), CATDS: 0.12287640268831): 36.8 nM | potency estimated from few doses ([3]; compound concentrations: 100 nM and 1000 nM (sheet 'Samples'), CATDS: 2.36611103564075E-2): 1450 nM | potency estimated from few doses ([4]; compound concentrations: 100 nM and 1000 nM (sheet 'Samples'), CATDS: 2.8196939656964501E-2): 832 nM | potency estimated from few doses ([5]; compound concentrations: 100 nM and 1000 nM (sheet 'Samples'), CATDS: 2.4779459392996701E-2): 1240 nM | potency estimated from few doses [6]: 543 nM | potency estimated from few doses [7]: 717 nM | potency estimated from few doses ([8]; compound concentrations: 100 nM and 1000 nM (sheet 'Samples'), CATDS: 2.1569826245294601E-2): 2070 nM | potency estimated from few doses ([9]; compound concentrations: 100 nM and 1000 nM (sheet 'Samples'), CATDS: 0.165743265872908): 22.7 nM | potency estimated from few doses [10]: 993 nM | potency estimated from few doses ([11]; compound concentrations: 100 nM and 1000 nM (sheet 'Samples'), CATDS: 7.9611520405697994E-2): 79.9 nM | potency estimated from few doses [12]: 625 nM | potency estimated from few doses ([13]; compound concentrations: 100 nM and 1000 nM (sheet 'Samples'), CATDS: 2.5744963506260699E-2): 1090 nM

CC(C)Oc1ccc2c(-c3ccnc(Nc4ccc(N5CCN(C)CC5)cc4)n3)cnn2n1 [GW696155X]
potency estimated from few doses [1, 16]: 35.4 nM | potency estimated from few doses [2, 16]: 344 nM | potency estimated from few doses [14, 16]: 1570 nM | potency estimated from few doses [3, 16]: 416 nM | potency estimated from few doses [4, 16]: 201 nM | potency estimated from few doses [5, 16]: 454 nM | potency estimated from few doses [9, 16]: 1030 nM | potency estimated from few doses [11, 16]: 39.6 nM | potency estimated from few doses [13, 16]: 781 nM

NS(=O)(=O)c1ccc(N/N=C2\C(=O)Nc3ccc4ncccc4c32)cc1 [GW305178X]
potency estimated from few doses ([1]; compound concentrations: 100 nM and 1000 nM (sheet 'Samples'), CATDS: 4.5052292202984998E-2): 1340 nM | potency estimated from few doses ([2]; compound concentrations: 100 nM and 1000 nM (sheet 'Samples'), CATDS: 4.3500032535549099E-2): 1510 nM | potency estimated from few doses ([3]; compound concentrations: 100 nM and 1000 nM (sheet 'Samples'), CATDS: 3.8490357435000497E-2): 2360 nM | potency estimated from few doses ([4]; compound concentrations: 100 nM and 1000 nM (sheet 'Samples'), CATDS: 4.2211322900730999E-2): 1670 nM | potency estimated from few doses ([11]; compound concentrations: 100 nM and 1000 nM (sheet 'Samples'), CATDS: 4.4355829104281E-2): 1410 nM

Cl.Nc1nc(-c2ccc3c(c2)C(=Cc2cc(Br)c(O)c(Br)c2)C(=O)N3)cs1 [GW407323A]
potency estimated from few doses ([1]; compound concentrations: 100 nM and 1000 nM (sheet 'Samples'), CATDS: 6.1735676660854701E-2): 169 nM | potency estimated from few doses ([2]; compound concentrations: 100 nM and 1000 nM (sheet 'Samples'), CATDS: 9.5342393431140995E-2): 73.6 nM | potency estimated from few doses [15]: 333 nM | potency estimated from few doses ([14]; compound concentrations: 100 nM and 1000 nM (sheet 'Samples'), CATDS: 8.6707828980110799E-2): 87 nM | potency estimated from few doses ([3]; compound concentrations: 100 nM and 1000 nM (sheet 'Samples'), CATDS: 5.7367661207528599E-2): 199 nM | potency estimated from few doses ([4]; compound concentrations: 100 nM and 1000 nM (sheet 'Samples'), CATDS: 4.5506088174881797E-2): 349 nM | potency estimated from few doses ([11]; compound concentrations: 100 nM and 1000 nM (sheet 'Samples'), CATDS: 5.6700337610390401E-2): 204 nM

Cc1cc(NC(=O)c2cccc(NC(=O)/C=C/CN(C)C)c2)ccc1Nc1nccc(-c2cccnc2)n1 [JNK-IN-7]
potency estimated from few doses [1, 16]: 1000 nM | potency estimated from few doses [2, 16]: 1330 nM | potency estimated from few doses [14, 16]: 1630 nM | potency estimated from few doses [8, 16]: 2110 nM | potency estimated from few doses [9, 16]: 688 nM | potency estimated from few doses [11, 16]: 883 nM
